High-throughput results from PubChem.
Sampled rows, rich in hits. Any-hit rate of the full collection: about 1.2%.
VDR inhibitor = vitamin D3 receptor (human) inhibition; P11473; VDR-SRC2-3 peptide fluorescence polarization, 2 h; Potency, µM, most hits filed as inhibitors; 0.93% of 400,000 active
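Signal is fluorescence polarization, reporting how far test compounds block the interaction of VDR with the SRC2-3 coregulator peptide after a 2 h room-temperature incubation.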
USP1 inh = inhibitors of human USP1/UAF1 deubiquitinase. Potency, µM (titrated, usually from 57.1 µM), most hits filed as inhibitors. recombinant USP1/UAF1, Ub-Rhodamine cleavage fluorescence. 0.23% of 390,000 active. AID 743255. O94782; note: nearly all actives have a fitted effect of over 60% in size
Target sequence (O94782 whole entry, looked up): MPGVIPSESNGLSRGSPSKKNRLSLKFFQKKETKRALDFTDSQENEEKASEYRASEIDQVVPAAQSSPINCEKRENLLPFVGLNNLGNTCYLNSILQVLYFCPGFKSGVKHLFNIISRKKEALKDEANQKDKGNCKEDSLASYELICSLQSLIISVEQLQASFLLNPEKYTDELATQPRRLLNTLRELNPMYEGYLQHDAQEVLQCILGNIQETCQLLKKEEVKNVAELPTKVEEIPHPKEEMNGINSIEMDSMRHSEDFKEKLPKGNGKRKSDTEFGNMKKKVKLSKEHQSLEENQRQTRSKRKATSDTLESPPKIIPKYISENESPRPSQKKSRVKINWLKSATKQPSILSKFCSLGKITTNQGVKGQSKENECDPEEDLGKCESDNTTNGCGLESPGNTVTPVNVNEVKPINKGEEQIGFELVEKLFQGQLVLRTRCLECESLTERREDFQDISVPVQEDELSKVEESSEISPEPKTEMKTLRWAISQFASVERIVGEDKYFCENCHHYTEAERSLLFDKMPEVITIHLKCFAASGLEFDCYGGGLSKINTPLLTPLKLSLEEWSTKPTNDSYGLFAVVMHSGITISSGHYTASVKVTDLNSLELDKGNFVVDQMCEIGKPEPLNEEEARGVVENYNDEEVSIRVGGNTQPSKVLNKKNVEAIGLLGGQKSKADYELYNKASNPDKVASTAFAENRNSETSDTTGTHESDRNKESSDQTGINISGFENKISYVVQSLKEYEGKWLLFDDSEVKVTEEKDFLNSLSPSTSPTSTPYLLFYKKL
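USP1/UAF1 complex (1 nM) preincubated 15 min at room temperature with compound, then Ub-Rho substrate (150 nM final) added. Kinetic fluorescence at 480/540 nm over 6 reads at 60 s intervals; 50 mM HEPES pH 7.8, 0.5 mM EDTA, 0.1 mg/ml BSA, 1 mM TCEP, 0.01% Tween-20.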
EPAC2 agonist = activates human EPAC2 exchange factor; 0.079% of 360,000 active; Potency, µM (top dose mostly 154 µM), actives largely listed as activators; AID 720711; EPAC2 activation, biochemical qHTS; response scale: 100% = 6.5 mM cAMP response; Q8WZA2; note: nearly all actives have a fitted effect of over 50% in size
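Each well held 100 nM EPAC2, 250 nM RAP1B-BODIPY-GDP and 50 uM GDP. Fluorescence, read at 5-min intervals to 30 min, was referenced to a 6.5 mM cAMP positive control.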
EPAC1 agonist = agonists of human EPAC1. Potency, µM (highest dose often 154 µM), actives largely listed as activators. O95398. 0.073% of 360,000 active. EPAC1 agonist qHTS, biochemical assay; response scale: 100% = response to 6.5 mM cAMP; note: nearly all actives have a fitted effect of over 60% in size
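Fluorescent GDP-exchange assay: 100 nM EPAC1 with 250 nM Rap1B preloaded with BODIPY-GDP and 50 uM GDP; compounds tested as concentration series, 5 min at room temperature, then read every 5 min for 30 min (ex 480/em 540 nm); normalized to 6.5 mM cAMP.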
EPAC1 antag = blocks human EPAC1 exchange factor | 0.14% of 360,000 active | Potency, µM (top dose mostly 115 µM), actives largely listed as inhibitors | EPAC1 GEF assay, Rap1b-BODIPY-GDP exchange fluorescence | AID 720709 | O95398; note: nearly all actives have a fitted effect of over 50% in size
EPAC2 antag = EPAC2 (human) antagonism | Potency, µM (highest dose often 114 µM), hits mostly inhibitors | Q8WZA2 | 0.18% of 360,000 active | EPAC2 GEF exchange of Rap1B-BODIPY-GDP, fluorescence; note: nearly all actives have a fitted effect of over 45% in size
VDR confirm = inhibits human vitamin D receptor, primary hit validation; shares compounds with VDR inhibitor; VDR-coactivator inhibition assay, qHTS confirmation; Potency, µM, hits mostly inhibitors; 89% of 840 active; AID 602199
VDR FP = confirmation of human VDR-coactivator binding inhibitors, fluorescein label | 48% of 840 active | shares compounds with VDR inhibitor | Potency, µM (highest dose often 57.1 µM), usual class: inhibitors | VDR-coactivator binding, fluorescein fluorescence polarization
VDR bla = confirmation of human vitamin D receptor inhibitors in reporter cells; shares compounds with VDR inhibitor; VDR beta-lactamase reporter cells, FRET ratio; cells co-treated with VDR agonist LG190178; Potency, µM (highest dose often 46.1 µM), hits mostly inhibitors; 23% of 840 active; AID 602202
VDR viability = cytotoxic in counter-screen for VDR inhibitors. shares compounds with VDR inhibitor. cytotoxicity counter-screen, cell viability, qHTS. Potency, µM (top dose mostly 48.3 µM), usual class: cytotoxic. 18% of 840 active; note: nearly all actives have a fitted effect of over 75% in size
Numbers stand for hits. Calls come from the whole dose curve; as a rule, active = well fitted curve in the direction sought with a large enough effect; inconclusive = small, poorly fitted or top-dose-only effect, or another doubt; inactive = no such curve, though single readings can be large; an effect the other way counts as inactive or inconclusive.

How did CN(C)c1ccc(/C=C/C(=O)c2c(O)c3ccccc3oc2=O)cc1 do in these assays?
VDR inhibitor: inconclusive; USP1 inh: inconclusive; EPAC2 agonist: inactive; EPAC1 agonist: inactive; EPAC1 antag: inconclusive; EPAC2 antag: inactive

Results for Nc1c(N2CCCC2)cc(Cl)c2nonc12 ?
VDR inhibitor: inconclusive; USP1 inh: 16µM; EPAC2 agonist: inconclusive; EPAC1 agonist: inactive; EPAC1 antag: inconclusive; EPAC2 antag: inconclusive; VDR confirm: 5; VDR FP: 2.8µM; VDR bla: inactive; VDR viability: inactive

How did O=C(Nc1ccc([N+](=O)[O-])cc1Cl)c1cc(Cl)cc(Cl)c1O do in these assays?
VDR inhibitor: inactive

How did Cc1ccc(CC(=O)NNC(=O)c2ccncc2)cc1C do in these assays?
VDR inhibitor: 79.4µM; USP1 inh: inactive; EPAC2 agonist: inactive; EPAC1 agonist: inactive; EPAC1 antag: inactive; EPAC2 antag: inactive; VDR confirm: 26.7; VDR FP: 28.2µM; VDR bla: inactive; VDR viability: inactive

What do the screens show for `CC(C)(C)C(=O)Nc1ccc(-c2nc3ccccc3s2)cc1`?
VDR inhibitor: inactive; USP1 inh: inactive

Results for COc1ccc(C(=O)CCN2CCN(c3ccc(OC)cc3)CC2)cc1 ?
VDR inhibitor: inconclusive; USP1 inh: inactive; EPAC2 agonist: inactive; EPAC1 agonist: inactive; EPAC1 antag: inactive; EPAC2 antag: inactive

What do the screens show for `O=C(Cn1c(=O)n(Cc2ccco2)c(=O)c2sc3ccccc3c21)Nc1ccccc1C(F)(F)F`?
VDR inhibitor: inactive; USP1 inh: inactive

What do the screens show for `CCOC(=O)c1ccc(NC(=O)C2Cc3ccccc3C(=O)O2)cc1` (stereo unspecified)?
VDR inhibitor: inactive; USP1 inh: inactive

Results for CC1(C)CC(=O)C2=C(C1)Nc1ccccc1S2 ?
VDR inhibitor: inactive; USP1 inh: inconclusive; EPAC2 agonist: inactive; EPAC1 agonist: inactive; EPAC1 antag: inactive; EPAC2 antag: inactive

Results for CCOC(=O)COc1ccc(Br)cc1/C=C\c1[nH]c(=O)[nH]c(=O)c1[N+](=O)[O-] ?
VDR inhibitor: 22µM; USP1 inh: inactive; EPAC2 agonist: inactive; EPAC1 agonist: inactive; EPAC1 antag: inconclusive; EPAC2 antag: inactive; VDR confirm: 4.2; VDR FP: 3.2µM; VDR bla: inconclusive; VDR viability: inconclusive

How did O=C(NCc1cccnc1)/C(=C\c1ccc(-c2ccc(Cl)c(Cl)c2)o1)S(=O)(=O)c1ccccc1 do in these assays?
VDR inhibitor: 40µM; USP1 inh: inactive; EPAC2 agonist: inactive; EPAC1 agonist: inactive; EPAC1 antag: inactive; EPAC2 antag: inactive; VDR confirm: 15; VDR FP: inconclusive; VDR bla: 12µM; VDR viability: 15µM

Results for CCC1C/C(=C\c2cccnc2)C(=O)/C(=C/c2cccnc2)C1 (stereo unspecified) ?
VDR inhibitor: 22µM; USP1 inh: inconclusive; EPAC2 agonist: inactive; EPAC1 agonist: inactive; EPAC1 antag: inactive; EPAC2 antag: inactive; VDR confirm: 5.3; VDR FP: 3.5µM; VDR bla: 5.8µM; VDR viability: 21µM

How did c1ccc(CCc2nn3c(Cn4cnc5ccccc54)nnc3s2)cc1 do in these assays?
VDR inhibitor: inconclusive; USP1 inh: inactive; EPAC2 agonist: inactive; EPAC1 agonist: inactive; EPAC1 antag: inactive; EPAC2 antag: inactive; VDR confirm: 22; VDR FP: 20µM; VDR bla: inactive; VDR viability: inactive
